FXN GAA850 act – FXN promoter activators, primary screen, cell-based, luciferase luminescence, HEK293 lucGAA850 | HEK293 lucGAA850 FXN promoter luciferase reporter, 24 h; percent of 10 µM SAHA response | activation, % at 6 µM | 0.56% of 360,000 active | AID 540364, 2011;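 active = activation above the average of all compounds screened plus 3 SD, cutoff fixed separately per campaign, cut at about 7.5% in these data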
esBAF inh – Bmi1 luciferase reporter increase in mESCs, primary screen, esBAF inhibitor project, mouse ES cells, Bmi1 luciferase knock-in, single point. 24 h; 100% = twice the neutral-well signal. reporter increase, % at 12.5 µM. 2% of 350,000 active; in the data active = activation above about 40%; inconclusive = no clear call, values can overlap the other calls;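 also: a rise in the Bmi1 reporter signal indicates esBAF inhibition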
AHR activator – AHR activators, primary screen, cell-based, luminescence, luciferase reporter, human; Aryl hydrocarbon receptor (Homo sapiens), P35869; AHR-responsive luciferase reporter cells; activation, % at 5 µM; 2.5% of 320,000 active; AID 2796, 2010; in the data active = activation above about 47%
Target sequence (P35869 whole entry, looked up): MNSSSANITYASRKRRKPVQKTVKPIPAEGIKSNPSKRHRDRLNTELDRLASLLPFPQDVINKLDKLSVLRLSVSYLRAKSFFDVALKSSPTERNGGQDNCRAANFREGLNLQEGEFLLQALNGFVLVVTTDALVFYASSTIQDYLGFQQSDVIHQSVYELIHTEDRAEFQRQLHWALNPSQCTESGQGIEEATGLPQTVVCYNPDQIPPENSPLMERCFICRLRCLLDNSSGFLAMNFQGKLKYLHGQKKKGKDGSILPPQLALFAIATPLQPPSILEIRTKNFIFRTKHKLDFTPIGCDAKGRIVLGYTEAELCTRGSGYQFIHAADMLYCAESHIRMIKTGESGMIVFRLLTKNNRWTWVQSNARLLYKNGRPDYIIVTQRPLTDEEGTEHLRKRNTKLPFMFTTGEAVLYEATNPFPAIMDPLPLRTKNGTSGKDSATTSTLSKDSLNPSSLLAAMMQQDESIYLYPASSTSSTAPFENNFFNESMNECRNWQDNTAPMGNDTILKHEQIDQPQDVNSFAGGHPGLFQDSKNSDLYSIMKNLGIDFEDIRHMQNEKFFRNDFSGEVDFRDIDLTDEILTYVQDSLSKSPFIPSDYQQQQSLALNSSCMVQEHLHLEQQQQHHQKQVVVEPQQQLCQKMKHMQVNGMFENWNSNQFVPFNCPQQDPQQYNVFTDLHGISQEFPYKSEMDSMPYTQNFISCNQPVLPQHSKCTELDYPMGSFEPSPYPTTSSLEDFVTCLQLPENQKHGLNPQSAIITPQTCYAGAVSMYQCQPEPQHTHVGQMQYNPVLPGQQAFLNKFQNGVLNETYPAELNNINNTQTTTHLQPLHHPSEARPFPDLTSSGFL
MITF TRPM1 HTS – activators of MITF-driven TRPM1 promoter reporter, primary screen, cell-based, SK-MEL-5, luciferase, single point | AID 588334, 2011 | SK-MEL-5 TRPM1-promoter luciferase, 24 h; % of positive control, neutral wells = 0 | activation, % at 12.5 µM | 0.75% of 300,000 active;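 active = mean activation of at least 80% with every replicate also reaching 80%; inconclusive = mean reaches 80% but some replicate falls short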
Wnt act – Wnt/beta-catenin pathway activators, primary screen, cell-based, plate reader, single point | Wnt/beta-catenin reporter cell assay, activator | 1.2% of 300,000 active | activation, % at 9.35 µM | AID 743398, 2014; in the data active = activation above about 30%, passing the limit was not always enough; inconclusive = no clear call, values can overlap the other calls
esBAF Ring1 qPCR – Ring1 mRNA increase in mouse ESCs, confirmation, esBAF inhibitor project, cell-based, mouse ESC, RT-qPCR, cherry-pick | shares compounds with esBAF inh | mouse ESC E14, Ring1 mRNA RT-qPCR fold change | fold change at 33 µM | 550 tested, under 10 active;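 active = Ring1 gene expression raised more than 2-fold over untreated cells in both replicates at either tested dose; inconclusive = only one replicate above 2-fold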;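 also: Ring1 transcript normalised to actin housekeeping signal by TaqMan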
esBAF Fgf4 qPCR – Fgf4 mRNA decrease in mouse ESCs, confirmation, esBAF inhibitor project, cell-based, mouse ESC, RT-qPCR, cherry-pick; shares compounds with esBAF inh; mouse ESC E14, Fgf4 mRNA qPCR fold change; active compounds read low; Fgf4 expression fold change at 33 µM; 4% of 550 active;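 active = Fgf4 expression under 0.8 fold of control in both repeat measurements at one or both tested doses; inconclusive = under 0.8 fold in just a single repeat measurement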;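 also: Fgf4 transcript normalised to actin in duplex TaqMan qPCR; cells exposed to compound for 24 h before lysis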
esBAF Bmi1 qPCR – esBAF inhibition via Bmi1 de-repression, confirmation, cell-based, RT-qPCR, mouse ESC, single point, cherry-pick. shares compounds with esBAF inh. mouse ESE14 ES cells, Bmi1 mRNA qPCR fold; active compounds read high. fold change at 33 µM. 550 tested, under 10 active. AID 743180, 2013;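 active = Bmi1 expression fold change above 6 at either tested concentration, seen in replicate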;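 also: higher fold means more Bmi1 de-repression and stronger esBAF inhibition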
A549 cytotox – A549 cell cytotoxicity, cytotoxicity control, plate reader, single point, cherry-pick; 550 tested, under 10 active; AID 743188, 2013; cell viability change % (negative = cytotoxic), % at 25 µM, hits read low; shares compounds with esBAF inh; call rule not given here
HepG2 tox SP – HepG2 cell cytotoxicity, cytotoxicity control, plate reader, single point, cherry-pick; activity change, negative = inhibition, % at 25 µM; active compounds read low; 4% of 550 active; shares compounds with esBAF inh; in the data active = activity change below about -50%
HEK293 tox SP – HEK293 cell cytotoxicity, cytotoxicity control, plate reader, single point, cherry-pick; activity change, negative = inhibition, % at 25 µM, hits read low; 3% of 550 active; shares compounds with esBAF inh; AID 743190, 2013; in the data active = activity change below about -38%, passing the limit was not always enough
Hits are given with their value; . = inactive; ? = inconclusive; / = not tested or not shown. An excerpt weighted towards active compounds, which were near 4.2% of everything screened.

SMILES | FXN GAA850 act | esBAF inh | AHR activator | MITF TRPM1 HTS | Wnt act | esBAF Ring1 qPCR | esBAF Fgf4 qPCR | esBAF Bmi1 qPCR | A549 cytotox | HepG2 tox SP | HEK293 tox SP
COc1ccc(S(=O)(=O)N[C@H]2CC[C@@H](CC(=O)NCc3ccccc3F)O[C@@H]2CO)cc1 | / | . | / | / | / | / | / | / | / | / | /
Cc1csc(NC(=O)Nc2ccc(Cl)cc2)n1 | . | 60 | . | . | . | . | . | . | . | . | .
CSCc1nc2sc(C(=O)Nc3nc(C)cs3)c(C)c2c(=O)[nH]1 | . | 60 | . | . | . | . | . | . | . | . | .
C[C@@H]1CN([C@@H](C)CO)C(=O)Cc2cc(NC(=O)Nc3ccccc3)ccc2O[C@H]1CN(C)S(=O)(=O)c1ccccc1 | / | . | / | / | / | / | / | / | / | / | /
CCOC(=O)c1c(N)sc(C(N)=O)c1C | . | . | . | / | . | / | / | / | / | / | /
Cc1ccn2cc(C(=O)Nc3nnc(C)s3)nc2c1 | . | 55 | . | ? | . | . | . | . | . | . | .
COc1ccc(NC(=O)O/N=C/c2ccccc2)cc1 | . | 53 | . | . | 39 | . | ? | . | . | . | .
O=C(CCN1CCc2ccccc2C1)Nc1ccc(F)c(F)c1 | . | / | . | . | . | / | / | / | / | / | /
C[C@H](CO)N1C[C@H](C)[C@H](CN(C)Cc2ccc(C(=O)O)cc2)Oc2ccc(NC(=O)Cn3cnnn3)cc2CC1=O | / | . | / | / | / | / | / | / | / | / | /
Cn1cnc(S(=O)(=O)N2C[C@H](O)COC[C@H]3O[C@@H](CC(=O)NCc4cccc(F)c4)CC[C@@H]32)c1 | / | . | / | / | / | / | / | / | / | / | /
COc1ccc(CN(C)C[C@H]2Oc3ccc(NS(=O)(=O)c4ccc(OC)cc4)cc3CC(=O)N([C@@H](C)CO)C[C@@H]2C)cc1 | / | . | / | / | / | / | / | / | / | / | /
Cc1cccc(C)c1-n1c(C)cc(/C=C2\NC(=O)NC2=O)c1C | . | . | . | / | / | / | / | / | / | / | /
CC=Cc1ccc2n(c1=O)C[C@H]1[C@H](CO)[C@@H](C(=O)NCCN3CCCC3)N(C(=O)NCCC)[C@@H]21 (mixture of isomers) | / | . | / | / | / | / | / | / | / | / | /
C[C@H](CO)N1C[C@H](C)[C@H](CN(C)C(=O)C2CC2)Oc2ncc(C#Cc3ccccc3F)cc2C1=O | / | . | / | / | / | / | / | / | / | / | /
Cc1ccc(-c2nc3ccccc3[nH]2)cn1 | . | 63 | . | . | . | . | . | . | . | . | .
Oc1[nH]c2ccccc2c1/C=N/c1nccs1 | . | 71 | 53 | . | . | . | . | . | . | . | .
COc1cc(Cl)c(C)cc1NC(=O)c1cccc(OC)c1OC | . | 57 | 58 | . | . | . | . | . | . | . | .
CCn1c(SCc2ccccc2Cl)nc2ccccc21 | . | 57 | . | . | . | . | . | . | . | . | .
CCCS(=O)(=O)N1CCC(C(=O)NC2CCC(C)CC2)CC1 (stereo unspecified) | . | 56 | . | . | / | . | . | . | . | . | .
O=C(N/N=C/c1c(Cl)cccc1Cl)c1ccc(F)cc1 | . | . | . | . | . | / | / | / | / | / | /
COc1ccc(C(=O)Nc2cc3c4c(c2)CC(=O)N4CCC3)c(OC)c1 | . | 67 | . | 86 | / | . | . | . | . | . | .
Cc1cccc(-n2nnc(C(=O)Nc3ccc(F)cc3)c2N)c1 | . | 62 | . | / | / | . | . | . | . | . | .
COc1ccccc1C(=O)Oc1ccccc1C(=O)Nc1ccccc1 | . | 69 | . | . | . | . | . | . | . | . | .
CC(=O)Nc1ccc2c(c1)Cc1c(F)cccc1-2 | . | 83 | / | . | . | . | ? | . | . | . | .
COc1ccc(C(=O)N=c2sc3ccccc3n2C)cc1OC | . | 73 | . | . | 43 | . | . | . | . | . | .
SMILES | FXN GAA850 act | esBAF inh | AHR activator | MITF TRPM1 HTS | Wnt act | esBAF Ring1 qPCR | esBAF Fgf4 qPCR | esBAF Bmi1 qPCR | A549 cytotox | HepG2 tox SP | HEK293 tox SP
CC(=O)Nc1ccc2nc(C)n(Cc3ccc(Cl)cc3)c(=O)c2c1 | . | 55 | . | / | / | . | . | . | . | . | .
Oc1ccc(Cl)cc1C=NN1CCCCCC1 | . | 66 | / | . | 49 | . | . | . | . | . | .
COc1ccc(NC(=O)c2csc3c2CCCC3)cc1 | . | 69 | . | . | . | . | . | . | . | -51 | .
CCOC(=O)CNc1c(-c2ccccc2)nc2ccc(Cl)cn12 | . | . | . | . | . | / | / | / | / | / | /
CCC1CCCCN1C(=O)c1ccc2nc(Cc3ccc(OC)cc3)oc2c1 (stereo unspecified) | . | 67 | . | ? | . | . | . | . | . | . | .
O=C(NNCc1ccccc1)c1ccccc1 | . | . | / | . | . | / | / | / | / | / | /
O=C(C[C@@H]1C[C@@H]2c3cc(NC(=O)C4CCC4)ccc3O[C@@H]2[C@H](CO)O1)NCc1ccccc1F | / | . | / | / | / | / | / | / | / | / | /
CCOc1ccc(-c2ccc(SCC(=O)Nc3nnc(CC)s3)nn2)cc1 | . | / | . | . | . | / | / | / | / | / | /
Cc1cc(-c2nnco2)c(C)n1-c1ccccc1 | . | 54 | . | . | . | . | . | . | . | . | .
COc1ccccc1-c1cc(C(=O)N2CCN(c3ccc(F)cc3)CC2)no1 | . | . | . | . | . | / | / | / | / | / | /
Cc1ccc(NC(=O)Nc2cccc(C)n2)c(C)c1 | . | 56 | 56 | . | 39 | . | . | . | . | . | .
Cc1ccc(C(=O)Cc2ccccc2)c(O)c1 | . | 62 | / | . | . | . | . | . | . | . | .
CN(C)c1ccncc1C(=O)Nc1ccc(F)cc1F | . | . | . | / | . | / | / | / | / | / | /
O=C(N/N=C/c1ccc(Cl)cc1)Nc1ccccc1 | . | 59 | 67 | 95 | . | . | . | . | . | . | .
CO[C@H]1CN(C)C(=O)c2ccc(NC(=O)C3CCC3)cc2OC[C@H](C)N(Cc2ccncc2)C[C@@H]1C | / | . | / | / | / | / | / | / | / | / | /

Screening results: PubChem, several laboratories
